In the supplement of paper PMC11732987, “Enantioselective OTUD7B fragment discovery through chemoproteomics screening and high-throughput optimisation” (Communications Chemistry, 2025):

Legend:
Assay in all cases: log2 ratio of Biotin-Ahx-Ub-VS probe labelling (fragment/DMSO); higher = less target engagement (more negative = stronger competition), active = hit call of the paper (q ≤ 0.05, log2 ratio ≤ -1)
Details in all cases: compound concentration: 200 uM; treatment time: 3 h
[1] = target: T1, USP42 (UniProt Q9H9J4)
T1 sequence (whole entry): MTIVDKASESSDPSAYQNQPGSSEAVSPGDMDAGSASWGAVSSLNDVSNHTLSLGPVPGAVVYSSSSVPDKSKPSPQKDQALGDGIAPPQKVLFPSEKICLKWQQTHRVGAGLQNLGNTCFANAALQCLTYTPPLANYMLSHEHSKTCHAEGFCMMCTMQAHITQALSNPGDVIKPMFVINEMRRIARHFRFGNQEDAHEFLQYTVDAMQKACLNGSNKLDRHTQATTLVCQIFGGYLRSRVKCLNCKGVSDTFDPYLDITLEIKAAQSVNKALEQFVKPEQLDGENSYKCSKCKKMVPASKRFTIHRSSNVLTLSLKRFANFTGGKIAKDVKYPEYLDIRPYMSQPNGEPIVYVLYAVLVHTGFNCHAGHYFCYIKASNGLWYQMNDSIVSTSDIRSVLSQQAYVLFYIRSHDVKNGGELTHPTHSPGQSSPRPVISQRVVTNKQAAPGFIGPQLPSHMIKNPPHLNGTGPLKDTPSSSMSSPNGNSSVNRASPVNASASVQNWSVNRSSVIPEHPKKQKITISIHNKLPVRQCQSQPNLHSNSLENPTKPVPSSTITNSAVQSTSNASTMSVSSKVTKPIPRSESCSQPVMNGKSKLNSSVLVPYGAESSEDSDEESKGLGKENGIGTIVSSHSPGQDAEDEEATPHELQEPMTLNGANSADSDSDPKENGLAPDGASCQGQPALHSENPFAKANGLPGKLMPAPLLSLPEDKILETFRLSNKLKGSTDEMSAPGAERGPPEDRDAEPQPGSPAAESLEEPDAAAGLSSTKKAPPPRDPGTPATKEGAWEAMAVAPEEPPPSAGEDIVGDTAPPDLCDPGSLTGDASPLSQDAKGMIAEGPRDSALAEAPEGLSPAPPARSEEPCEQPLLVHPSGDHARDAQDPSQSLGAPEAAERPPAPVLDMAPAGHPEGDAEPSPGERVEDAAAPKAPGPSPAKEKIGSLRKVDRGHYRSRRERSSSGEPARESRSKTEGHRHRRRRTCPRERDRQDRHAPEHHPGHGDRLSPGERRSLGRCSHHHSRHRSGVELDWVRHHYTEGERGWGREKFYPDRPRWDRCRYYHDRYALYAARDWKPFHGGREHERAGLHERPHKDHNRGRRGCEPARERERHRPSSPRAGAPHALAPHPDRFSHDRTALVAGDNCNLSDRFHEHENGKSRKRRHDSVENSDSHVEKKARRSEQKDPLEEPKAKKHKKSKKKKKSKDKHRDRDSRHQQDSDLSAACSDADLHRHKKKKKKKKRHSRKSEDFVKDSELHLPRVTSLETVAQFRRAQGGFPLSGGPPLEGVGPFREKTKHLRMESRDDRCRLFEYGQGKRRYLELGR
How it was run: (§1)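 HEK293T lysate in Tris/CHAPS/IGEPAL buffer with protease inhibitors (495 µg per sample) was given fragment at 200 µM or vehicle for 3 h, in triplicate. It then received Biotin-Ahx-Ub-VS at 0.5 µM final for 1 h. Labelled DUBs were NeutrAvidin-enriched, digested with LysC and trypsin, and run by diaPASEF LC-MS/MS. Values are average log2 fragment/vehicle ratios by unpaired t-test on global-median-normalised Spectronaut quantities of proteins with ≥2 unique peptides.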

[2] = target: USP46 (UniProt P62068)
How it was run: as §1

[3] = target: T2, USP47 (UniProt Q96K76)
T2 sequence (whole entry): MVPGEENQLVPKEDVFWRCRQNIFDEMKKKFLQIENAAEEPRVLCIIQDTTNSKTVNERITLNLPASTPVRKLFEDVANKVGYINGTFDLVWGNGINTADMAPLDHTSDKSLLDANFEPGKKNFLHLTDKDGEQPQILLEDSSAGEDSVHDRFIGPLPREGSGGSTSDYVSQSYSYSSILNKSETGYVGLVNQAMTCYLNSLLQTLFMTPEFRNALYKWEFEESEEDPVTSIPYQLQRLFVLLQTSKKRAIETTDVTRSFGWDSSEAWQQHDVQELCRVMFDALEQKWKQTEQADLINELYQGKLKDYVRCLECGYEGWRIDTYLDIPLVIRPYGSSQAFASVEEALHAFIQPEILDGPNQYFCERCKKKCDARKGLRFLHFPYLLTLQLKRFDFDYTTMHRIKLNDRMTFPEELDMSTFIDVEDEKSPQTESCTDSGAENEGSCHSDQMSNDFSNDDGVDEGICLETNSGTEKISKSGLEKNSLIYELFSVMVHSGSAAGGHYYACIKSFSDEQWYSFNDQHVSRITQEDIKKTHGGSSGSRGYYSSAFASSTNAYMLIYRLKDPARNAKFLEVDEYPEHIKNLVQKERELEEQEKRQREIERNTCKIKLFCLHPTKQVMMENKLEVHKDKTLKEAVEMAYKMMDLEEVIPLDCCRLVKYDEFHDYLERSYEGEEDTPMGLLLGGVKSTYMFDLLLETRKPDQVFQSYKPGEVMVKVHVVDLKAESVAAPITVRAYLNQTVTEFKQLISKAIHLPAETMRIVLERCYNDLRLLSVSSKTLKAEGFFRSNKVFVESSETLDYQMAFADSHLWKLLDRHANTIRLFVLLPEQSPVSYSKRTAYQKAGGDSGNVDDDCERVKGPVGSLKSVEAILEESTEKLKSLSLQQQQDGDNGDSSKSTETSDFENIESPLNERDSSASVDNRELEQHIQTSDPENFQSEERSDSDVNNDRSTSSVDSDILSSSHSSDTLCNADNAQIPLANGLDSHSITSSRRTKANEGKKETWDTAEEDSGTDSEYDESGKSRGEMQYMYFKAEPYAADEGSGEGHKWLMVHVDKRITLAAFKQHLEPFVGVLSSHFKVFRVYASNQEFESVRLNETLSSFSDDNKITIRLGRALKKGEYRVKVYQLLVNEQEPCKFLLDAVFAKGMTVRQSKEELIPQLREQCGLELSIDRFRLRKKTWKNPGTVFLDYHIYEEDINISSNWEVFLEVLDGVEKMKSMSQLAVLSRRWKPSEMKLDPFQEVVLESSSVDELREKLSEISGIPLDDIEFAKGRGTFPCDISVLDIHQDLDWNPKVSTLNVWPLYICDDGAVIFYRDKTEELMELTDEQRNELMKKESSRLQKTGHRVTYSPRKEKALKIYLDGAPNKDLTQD
How it was run: as §1

[4] = target: T3, USP48 (UniProt Q86UV5)
T3 sequence (whole entry): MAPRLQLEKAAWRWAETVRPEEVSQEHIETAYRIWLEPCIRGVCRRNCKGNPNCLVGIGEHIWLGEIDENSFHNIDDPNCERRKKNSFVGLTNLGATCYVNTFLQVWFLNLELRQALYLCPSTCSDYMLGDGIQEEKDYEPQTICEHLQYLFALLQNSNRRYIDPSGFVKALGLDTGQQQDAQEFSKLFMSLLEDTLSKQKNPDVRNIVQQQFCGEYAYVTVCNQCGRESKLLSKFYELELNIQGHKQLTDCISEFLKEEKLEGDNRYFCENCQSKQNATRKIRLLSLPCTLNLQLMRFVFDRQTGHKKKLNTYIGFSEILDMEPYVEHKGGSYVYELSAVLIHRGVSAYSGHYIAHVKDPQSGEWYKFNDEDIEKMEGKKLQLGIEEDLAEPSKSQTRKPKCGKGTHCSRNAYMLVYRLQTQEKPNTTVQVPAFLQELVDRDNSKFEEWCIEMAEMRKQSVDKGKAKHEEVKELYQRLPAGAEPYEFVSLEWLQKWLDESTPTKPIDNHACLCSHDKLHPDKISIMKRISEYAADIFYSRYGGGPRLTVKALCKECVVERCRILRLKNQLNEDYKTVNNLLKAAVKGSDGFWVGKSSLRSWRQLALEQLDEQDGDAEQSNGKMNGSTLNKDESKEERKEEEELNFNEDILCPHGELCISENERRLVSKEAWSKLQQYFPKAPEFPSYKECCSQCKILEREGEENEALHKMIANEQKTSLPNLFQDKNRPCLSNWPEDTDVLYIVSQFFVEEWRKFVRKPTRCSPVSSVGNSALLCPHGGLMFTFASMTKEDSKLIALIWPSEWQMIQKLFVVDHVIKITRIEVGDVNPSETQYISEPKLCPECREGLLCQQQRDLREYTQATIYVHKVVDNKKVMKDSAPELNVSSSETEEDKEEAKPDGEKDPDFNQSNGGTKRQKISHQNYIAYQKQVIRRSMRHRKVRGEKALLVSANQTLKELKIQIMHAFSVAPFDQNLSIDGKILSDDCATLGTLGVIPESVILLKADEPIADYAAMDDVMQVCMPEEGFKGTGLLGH
How it was run: as §1

[5] = target: T4, USP5 (UniProt P45974)
T4 sequence (whole entry): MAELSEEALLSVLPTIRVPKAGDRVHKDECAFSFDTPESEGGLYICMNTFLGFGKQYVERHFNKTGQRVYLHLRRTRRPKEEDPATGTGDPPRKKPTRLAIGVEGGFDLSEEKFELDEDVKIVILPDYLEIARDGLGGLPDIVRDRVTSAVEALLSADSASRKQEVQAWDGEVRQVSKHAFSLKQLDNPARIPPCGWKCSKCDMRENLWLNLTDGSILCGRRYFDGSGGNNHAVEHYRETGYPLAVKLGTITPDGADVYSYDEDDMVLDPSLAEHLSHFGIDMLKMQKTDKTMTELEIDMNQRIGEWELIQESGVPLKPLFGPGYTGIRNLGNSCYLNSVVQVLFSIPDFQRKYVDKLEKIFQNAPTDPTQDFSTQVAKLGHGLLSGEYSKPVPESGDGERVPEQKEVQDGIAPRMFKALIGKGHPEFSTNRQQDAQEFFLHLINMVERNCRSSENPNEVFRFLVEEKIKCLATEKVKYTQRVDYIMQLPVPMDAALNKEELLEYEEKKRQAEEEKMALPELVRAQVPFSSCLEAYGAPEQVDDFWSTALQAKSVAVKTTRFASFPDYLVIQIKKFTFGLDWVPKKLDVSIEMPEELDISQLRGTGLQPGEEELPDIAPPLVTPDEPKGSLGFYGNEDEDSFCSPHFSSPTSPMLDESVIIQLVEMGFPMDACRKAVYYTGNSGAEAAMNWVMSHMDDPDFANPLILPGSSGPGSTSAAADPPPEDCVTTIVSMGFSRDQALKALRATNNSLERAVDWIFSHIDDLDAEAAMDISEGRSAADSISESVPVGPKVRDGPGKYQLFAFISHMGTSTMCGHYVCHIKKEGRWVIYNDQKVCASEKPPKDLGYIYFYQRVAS
How it was run: as §1

[6] = target: USP54 (UniProt Q70EL1)
How it was run: as §1

[7] = target: USP7 (UniProt Q93009)
How it was run: as §1

[8] = target: T5, USP8 (UniProt P40818)
T5 sequence (whole entry): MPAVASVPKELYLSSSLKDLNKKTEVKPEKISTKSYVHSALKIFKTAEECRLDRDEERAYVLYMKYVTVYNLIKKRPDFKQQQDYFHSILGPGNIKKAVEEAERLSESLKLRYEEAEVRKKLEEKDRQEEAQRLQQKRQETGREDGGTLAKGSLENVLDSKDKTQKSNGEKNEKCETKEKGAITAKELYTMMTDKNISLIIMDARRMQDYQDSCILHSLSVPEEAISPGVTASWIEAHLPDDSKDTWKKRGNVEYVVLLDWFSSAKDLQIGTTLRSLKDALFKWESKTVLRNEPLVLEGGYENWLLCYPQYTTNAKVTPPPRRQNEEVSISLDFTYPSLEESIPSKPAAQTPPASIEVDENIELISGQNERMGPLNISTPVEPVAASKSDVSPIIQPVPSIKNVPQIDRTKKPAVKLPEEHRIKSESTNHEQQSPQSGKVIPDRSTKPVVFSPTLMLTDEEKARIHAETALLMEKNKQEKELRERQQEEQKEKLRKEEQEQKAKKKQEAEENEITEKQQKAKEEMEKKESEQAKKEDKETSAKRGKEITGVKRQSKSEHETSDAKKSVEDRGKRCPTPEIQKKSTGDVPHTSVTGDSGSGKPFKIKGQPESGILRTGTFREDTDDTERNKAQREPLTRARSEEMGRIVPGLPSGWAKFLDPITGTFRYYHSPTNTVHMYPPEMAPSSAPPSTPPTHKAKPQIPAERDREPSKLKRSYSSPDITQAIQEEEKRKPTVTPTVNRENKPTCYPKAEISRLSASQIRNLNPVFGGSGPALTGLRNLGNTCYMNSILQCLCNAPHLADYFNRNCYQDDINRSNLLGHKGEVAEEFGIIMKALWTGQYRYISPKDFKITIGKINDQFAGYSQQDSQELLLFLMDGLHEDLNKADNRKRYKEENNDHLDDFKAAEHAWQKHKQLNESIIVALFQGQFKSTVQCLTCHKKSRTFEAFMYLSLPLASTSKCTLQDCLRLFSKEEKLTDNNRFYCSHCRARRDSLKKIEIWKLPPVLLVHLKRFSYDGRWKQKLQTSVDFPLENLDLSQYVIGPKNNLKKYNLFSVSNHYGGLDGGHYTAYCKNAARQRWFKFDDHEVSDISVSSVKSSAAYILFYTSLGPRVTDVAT
How it was run: as §1

Measured: log2 ratio of Biotin-Ahx-Ub-VS probe labelling

Sequence of USP7 (Q93009 whole entry, looked up): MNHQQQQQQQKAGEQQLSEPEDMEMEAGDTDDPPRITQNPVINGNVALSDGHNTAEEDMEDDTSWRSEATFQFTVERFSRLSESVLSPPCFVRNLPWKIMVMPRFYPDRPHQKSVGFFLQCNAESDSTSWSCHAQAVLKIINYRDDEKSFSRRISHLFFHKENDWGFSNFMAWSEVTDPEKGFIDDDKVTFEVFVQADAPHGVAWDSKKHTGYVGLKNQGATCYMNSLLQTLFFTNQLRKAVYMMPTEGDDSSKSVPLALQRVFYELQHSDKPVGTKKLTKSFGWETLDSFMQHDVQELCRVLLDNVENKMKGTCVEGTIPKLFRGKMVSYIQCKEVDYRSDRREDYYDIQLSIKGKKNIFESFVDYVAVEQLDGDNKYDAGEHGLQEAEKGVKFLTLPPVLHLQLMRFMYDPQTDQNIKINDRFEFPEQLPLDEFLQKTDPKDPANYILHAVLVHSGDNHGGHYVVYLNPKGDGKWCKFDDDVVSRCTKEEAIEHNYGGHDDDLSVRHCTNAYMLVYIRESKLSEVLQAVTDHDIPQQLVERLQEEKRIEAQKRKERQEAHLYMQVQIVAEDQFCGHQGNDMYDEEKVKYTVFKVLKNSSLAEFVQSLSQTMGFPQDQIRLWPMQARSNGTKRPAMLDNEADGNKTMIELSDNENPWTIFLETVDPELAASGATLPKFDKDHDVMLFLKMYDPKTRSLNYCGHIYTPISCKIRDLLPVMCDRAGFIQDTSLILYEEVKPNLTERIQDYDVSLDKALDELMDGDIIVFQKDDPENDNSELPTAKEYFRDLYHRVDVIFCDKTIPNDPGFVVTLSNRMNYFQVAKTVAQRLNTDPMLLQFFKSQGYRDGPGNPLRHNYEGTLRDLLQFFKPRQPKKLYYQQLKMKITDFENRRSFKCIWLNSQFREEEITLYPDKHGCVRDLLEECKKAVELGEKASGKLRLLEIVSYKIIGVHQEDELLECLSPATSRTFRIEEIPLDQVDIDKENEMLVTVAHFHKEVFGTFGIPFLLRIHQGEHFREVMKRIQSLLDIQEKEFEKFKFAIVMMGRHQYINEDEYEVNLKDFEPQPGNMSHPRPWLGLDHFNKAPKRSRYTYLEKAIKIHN
Sequence of USP46 (P62068 whole entry): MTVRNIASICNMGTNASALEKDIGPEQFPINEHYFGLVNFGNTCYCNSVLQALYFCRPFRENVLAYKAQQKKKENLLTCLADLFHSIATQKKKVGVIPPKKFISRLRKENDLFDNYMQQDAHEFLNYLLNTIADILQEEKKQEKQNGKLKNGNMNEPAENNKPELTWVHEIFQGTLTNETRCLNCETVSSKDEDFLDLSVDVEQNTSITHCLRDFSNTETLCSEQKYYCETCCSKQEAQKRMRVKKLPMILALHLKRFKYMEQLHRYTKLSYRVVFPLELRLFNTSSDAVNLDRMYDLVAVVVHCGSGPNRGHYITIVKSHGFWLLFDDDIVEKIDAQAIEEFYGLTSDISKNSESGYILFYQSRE
Sequence of USP54 (Q70EL1 whole entry): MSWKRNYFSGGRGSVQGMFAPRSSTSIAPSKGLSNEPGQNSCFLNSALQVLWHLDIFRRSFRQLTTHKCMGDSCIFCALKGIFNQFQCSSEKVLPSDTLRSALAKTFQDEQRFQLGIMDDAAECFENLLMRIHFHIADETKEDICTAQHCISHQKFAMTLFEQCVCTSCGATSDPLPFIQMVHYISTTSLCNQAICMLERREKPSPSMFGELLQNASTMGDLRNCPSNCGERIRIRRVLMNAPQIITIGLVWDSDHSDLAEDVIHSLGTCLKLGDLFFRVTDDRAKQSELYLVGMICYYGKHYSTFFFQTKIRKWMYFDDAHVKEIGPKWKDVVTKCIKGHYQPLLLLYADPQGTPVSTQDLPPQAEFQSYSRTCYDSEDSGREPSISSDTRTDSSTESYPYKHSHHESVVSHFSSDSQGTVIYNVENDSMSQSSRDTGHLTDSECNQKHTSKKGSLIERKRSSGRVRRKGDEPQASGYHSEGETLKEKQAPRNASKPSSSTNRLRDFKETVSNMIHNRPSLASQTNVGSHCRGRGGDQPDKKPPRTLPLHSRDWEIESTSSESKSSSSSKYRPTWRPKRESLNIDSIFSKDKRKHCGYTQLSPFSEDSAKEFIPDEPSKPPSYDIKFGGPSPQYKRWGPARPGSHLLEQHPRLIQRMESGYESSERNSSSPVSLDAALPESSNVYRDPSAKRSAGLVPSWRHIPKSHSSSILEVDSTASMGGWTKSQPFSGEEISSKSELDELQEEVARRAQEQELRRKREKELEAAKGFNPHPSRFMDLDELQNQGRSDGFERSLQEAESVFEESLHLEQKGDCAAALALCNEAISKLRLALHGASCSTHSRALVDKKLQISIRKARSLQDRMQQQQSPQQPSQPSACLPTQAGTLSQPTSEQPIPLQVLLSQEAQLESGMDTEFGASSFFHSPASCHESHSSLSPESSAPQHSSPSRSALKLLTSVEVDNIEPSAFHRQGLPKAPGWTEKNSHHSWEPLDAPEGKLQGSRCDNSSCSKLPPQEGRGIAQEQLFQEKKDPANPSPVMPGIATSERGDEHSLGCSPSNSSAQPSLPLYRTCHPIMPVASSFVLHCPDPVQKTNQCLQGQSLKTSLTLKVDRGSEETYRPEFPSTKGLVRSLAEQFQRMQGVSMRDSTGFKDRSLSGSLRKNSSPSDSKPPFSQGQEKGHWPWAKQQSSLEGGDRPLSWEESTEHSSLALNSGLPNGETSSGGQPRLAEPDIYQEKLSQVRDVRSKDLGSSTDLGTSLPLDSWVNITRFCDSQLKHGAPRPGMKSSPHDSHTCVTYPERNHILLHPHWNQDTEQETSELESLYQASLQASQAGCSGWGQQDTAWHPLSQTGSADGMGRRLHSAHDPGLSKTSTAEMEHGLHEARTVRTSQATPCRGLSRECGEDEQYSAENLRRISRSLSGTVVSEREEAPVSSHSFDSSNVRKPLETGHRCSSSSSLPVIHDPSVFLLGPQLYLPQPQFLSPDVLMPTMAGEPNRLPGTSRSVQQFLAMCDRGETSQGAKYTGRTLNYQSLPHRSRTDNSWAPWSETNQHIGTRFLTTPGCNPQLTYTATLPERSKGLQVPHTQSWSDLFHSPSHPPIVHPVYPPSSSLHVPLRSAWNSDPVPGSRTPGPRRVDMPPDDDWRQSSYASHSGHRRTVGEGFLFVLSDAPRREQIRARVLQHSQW

CC1(NC(=O)CCl)CCS(=O)(=O)C1 (stereo not drawn)
inactive: [1] 0.324 | [2] -0.538 | [3] -0.0229 | [4] -0.544 | [5] -0.73 | [6] 1.09 | [7] -0.793 | [8] -0.788
